Where “and” joins values, the source holds several entries; their conditions need not be identical. Equal values may be shown once. In all, about 78,000 compounds went through this assay and about 1,800 (2.3%) were called active. About 27% were inconclusive and are not listed. No stated cut-off is given here; in the data, active means inhibition above about 30%; inconclusive means mostly about 10% to 28%; inactive means weaker than that. The sample as a whole holds a higher share of actives than the screen did.
Each compound was assayed against Interleukin-1 receptor-like 1 (Homo sapiens) (UniProt Q01638) (assay: inhibitors of human ST2 (IL1RL1) binding to IL-33, primary screen, biochemical, AlphaLISA (AID 1259354)). Details: AlphaLISA ST2-Fc/biotin-IL-33 interaction, 1 h; at 17 µM, hits give high values.
Sequence of Interleukin-1 receptor-like 1 (Homo sapiens) (Q01638 whole entry, looked up): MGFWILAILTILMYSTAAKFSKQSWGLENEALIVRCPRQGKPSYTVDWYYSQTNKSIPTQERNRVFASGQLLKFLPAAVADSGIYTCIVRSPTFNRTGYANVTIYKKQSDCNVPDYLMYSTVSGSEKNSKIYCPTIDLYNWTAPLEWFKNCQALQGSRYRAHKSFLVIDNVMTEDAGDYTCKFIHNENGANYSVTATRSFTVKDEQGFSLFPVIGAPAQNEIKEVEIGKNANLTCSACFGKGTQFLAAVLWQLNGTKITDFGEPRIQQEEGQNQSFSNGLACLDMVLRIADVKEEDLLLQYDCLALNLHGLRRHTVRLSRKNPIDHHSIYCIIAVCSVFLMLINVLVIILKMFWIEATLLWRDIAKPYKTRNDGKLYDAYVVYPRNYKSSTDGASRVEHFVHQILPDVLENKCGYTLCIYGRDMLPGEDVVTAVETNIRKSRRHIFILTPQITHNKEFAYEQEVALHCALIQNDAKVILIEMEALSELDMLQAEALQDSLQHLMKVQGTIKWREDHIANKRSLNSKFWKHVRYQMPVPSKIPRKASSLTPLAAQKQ
In the case of COCCn1ccnc1-c1[nH]cnc1-c1ccccc1, the inhibition is reported as “inactive”.
For Cc1ccc(N2NC(=O)/C(=C/c3ccc4c(c3)OCO4)C2=O)cc1Cl, the inhibition was “inactive”.
With Clc1cccc(CN2CCN(c3ccccn3)CC2)c1 the inhibition was “inactive”.
With Cc1ccc(N2C(=O)CC(Nc3ccc(N4CCOCC4)cc3)C2=O)c(Br)c1 (stereo unspecified) the inhibition was 56% (active).
With O=C(Nc1ccc(Cl)cc1)Nc1ccc2n(c1=O)C[C@H]1C[C@@H]2CN(C(=O)Cc2cccs2)C1 the inhibition was “inactive”.
For Nc1nonc1-n1nnc(CN2CCCCC2)c1CN1CCCCC1, the inhibition was “inactive”.
For COc1ccc(C2=NN3COc4ccc(Br)cc4C3C2)cc1 (stereo unspecified), the inhibition was 36% (active).
In the case of COc1ccc(C(=O)Nc2c3c(nn2-c2ccc(F)cc2)CS(=O)C3)c(OC)c1 (stereo unspecified), the inhibition is reported as “inactive”.
With CCOc1ccc2c(=O)c(Oc3ccc(F)cc3)c(C)oc2c1 the inhibition was “inactive”.
In the case of O=C1CC(c2ccccc2)=NN1c1ccc([N+](=O)[O-])cc1, the inhibition is reported as 43% (active).
With Cn1c(=O)c2c(SCC(=O)NC3CCCC3)nc(-c3ccc(F)cc3)nc2n(C)c1=O the inhibition was “inactive”.
O=C(CCN1C(=O)c2ccccc2C1=O)Nc1cccc(C(F)(F)F)c1 was tested, and the inhibition was “inactive”.
For CN1CCCC2(CC1)CCN(C(=O)c1cc3ccccc3n(C)c1=O)CC2, the inhibition was “inactive”.
With COc1cc(NS(=O)(=O)c2ccc3c(c2)CCN3C(=O)C2CC2)cc(OC)c1 the inhibition was “inactive”.
N=C1S/C(=C\c2ccc(N3CCOCC3)cc2)C(=O)N1c1ccccc1Cl was tested, and the inhibition was 31% (active).
For CC1CCCC(C)N1C(=O)c1cccc2c1-c1ccccc1C2=O (stereo unspecified), the inhibition was “inactive”.
For CC(C)c1ccc(-c2nc(N3CCCCC3)nc3n[nH]c(N)c23)cc1, the inhibition was “inactive”.
For COc1ccc(-c2csc(=Nc3ccccc3)n2C)cc1, the inhibition was 59% (active) and 52% (active).
For COc1ccccc1NC(NC(=O)c1cccc(Cl)c1)C(Cl)(Cl)Cl (stereo unspecified), the inhibition was “inactive”.
With O=C(Cn1c2ccccc2c(=O)c2ccccc21)Nc1ccccc1Cl the inhibition was “inactive”.
For O=C(O)c1ccc(O)c(C=Nc2ccc3oc(-c4ccccc4)nc3c2)c1, the inhibition was “inactive”.
CCOc1ccc(-n2c(C)cc(C(=O)CN3CCC(C)CC3)c2C)cc1 was tested, and the inhibition was “inactive”.
With Fc1cccc(N2N=C(/C=C/c3cccs3)CC2c2cccs2)c1 (stereo unspecified) the inhibition was 32% (active).
With O=C(Nc1ccc([N+](=O)[O-])cc1Cl)c1cccc(Br)c1 the inhibition was “inactive”.
In the case of Cc1ccc(NC(=O)CNCCOc2ccccc2)c(C)c1, the inhibition is reported as “inactive”.
For Cc1nonc1C1CCCN1Cc1cnc(S(=O)(=O)C(C)C)n1Cc1ccccc1F (stereo unspecified), the inhibition was “inactive”.
N#CC1=C(N)OC2=C(C(=O)CC(c3ccccc3)C2)C1c1cccs1 (stereo unspecified) was tested, and the inhibition was “inactive”.
With Cc1cc2oc(=O)cc(CN(C)C(C)c3ccon3)c2cc1C (stereo unspecified) the inhibition was “inactive”.
For CCn1cc(S(=O)(=O)N2CCCC2c2ccccn2)c(C)n1 (stereo unspecified), the inhibition was “inactive”.
For COc1ccccc1C(=O)N/C(=C\c1ccc2c(c1)OCO2)C(N)=O, the inhibition was “inactive”.
In the case of O=C(COc1cccc([N+](=O)[O-])c1)Nc1ccc(-c2nnc(-c3ccco3)o2)cc1, the inhibition is reported as 45% (active).
With COc1ccc(-c2nc3s/c(=C\C4=Cc5ccccc5OC4C)c(=O)n3n2)cc1 (stereo unspecified) the inhibition was “inactive”.
O=C(Cn1nc(-c2ccccc2)ccc1=O)NCCN1CCOCC1 was tested, and the inhibition was “inactive”.
CC1CCN(S(=O)(=O)c2ccc(Cl)c(C(=O)Nc3ccccc3[N+](=O)[O-])c2)CC1 was tested, and the inhibition was 34% (active).
For COCCNC(=O)C1C2C=CC3(CN(Cc4ccccc4Cl)C(=O)C13)O2 (stereo unspecified), the inhibition was “inactive”.
CCOc1ccc(S(=O)(=O)Nc2ccccc2F)c2cccnc12 was tested, and the inhibition was “inactive”.
With O=C(CN1C(=O)/C(=C\c2ccc(C(F)(F)F)cc2)Sc2ccccc21)NCC1CCCO1 (stereo unspecified) the inhibition was 30% (active).
For CC(=O)c1ccc(NC(=O)CCC2CCCCC2)cc1, the inhibition was “inactive”.
With O=c1c2c(nc(SCc3ccc(Cl)cc3)n1-c1ccccc1)CCS2 the inhibition was 36% (active).
With O=C(Nc1cccc([N+](=O)[O-])c1)c1cccc(Cl)c1Cl the inhibition was “inactive”.
COc1ccc(S(=O)(=O)NC(c2ccccc2)c2ccccc2)cc1 was tested, and the inhibition was “inactive”.
Cc1cc(C(=O)N(CC2CCN(C3Cc4ccccc4C3)CC2)CC2CCCO2)nc(C)n1 (stereo unspecified) was tested, and the inhibition was “inactive”.
CCn1c(=O)cc(O)c2ccccc21 was tested, and the inhibition was 85% (active).
For CC(=O)Nc1ccc(S(=O)(=O)NCCNc2ccc([N+](=O)[O-])cc2Cl)cc1, the inhibition was “inactive”.
In the case of Cn1c(=O)cc(SCC(=O)N2CCN(C(=O)c3ccco3)CC2)c2ccccc21, the inhibition is reported as “inactive”.
With CCC(C)(C)C1CCc2c(sc(NC(=O)c3cc(OC)c(OC)c(OC)c3)c2C(N)=O)C1 (stereo unspecified) the inhibition was “inactive”.
For Cc1ccc(Sc2c(C)nn(C(=O)c3ccc([N+](=O)[O-])cc3)c2C)cc1, the inhibition was 60% (active).
With COc1ccc(-c2cc(C(F)(F)F)nc(NCc3cccnc3)n2)cc1 the inhibition was “inactive”.
For CN1C(N)=NC(=O)/C1=C/c1cc(Br)c(O)c(Br)c1, the inhibition was “inactive”.
For COc1ccc(S(=O)(=O)Nc2c(C)n(C)n(-c3ccccc3)c2=O)cc1, the inhibition was “inactive”.
For O=C(Nc1ccc([N+](=O)[O-])cc1)c1ccc(Br)cc1, the inhibition was “inactive”.
COc1ccc(-c2cc(C(=O)Nc3cccnc3)c3ccccc3n2)cc1 was tested, and the inhibition was “inactive”.
In the case of CC(C(=O)NC1CC1)N1CCc2[nH]nc(C(c3ccccc3)c3ccccc3)c2C1 (stereo unspecified), the inhibition is reported as 97% (active).
In the case of O=C(Nc1ccc2c(c1)OCO2)C1CCN(S(=O)(=O)c2ccc(F)cc2)CC1, the inhibition is reported as “inactive”.
In the case of O=C1NC(=O)/C(=C\c2ccc(-c3ccc(F)c(Cl)c3)o2)S1, the inhibition is reported as 34% (active).
For CCNc1nc(NCC)n2c(SCC(=O)c3ccc(C(C)(C)C)cc3)nnc2n1, the inhibition was 36% (active).
COc1ccc(-c2oc3ncn(Cc4ccco4)c(=N)c3c2-c2ccc(OC)cc2)cc1 was tested, and the inhibition was 31% (active).
With Cc1ccc(C(=O)N2N=C(c3ccccc3)CC2c2ccccc2)cc1 (stereo unspecified) the inhibition was “inactive”.
For Cc1cc(C)c2c(CC(=O)NCc3cccnc3N3CCOCC3)coc2c1, the inhibition was “inactive”.
In the case of CN1CCN(C(=O)c2ccnc(-c3cc(N)nc4[nH]ccc34)c2)CC1, the inhibition is reported as 30% (active).
In the case of CN(Cc1ncc[nH]1)C(=O)C1CCN(Cc2ccco2)CC1, the inhibition is reported as “inactive”.
For CCOc1ccc(C(C)=O)cc1N1C(=O)C2C3C=CC(CC3)C2C1=O (stereo unspecified), the inhibition was “inactive”.
For N#Cc1c(N2CCCCCC2)ncc2cc3ccccc3nc12, the inhibition was 37% (active).
With CCN(CC)S(=O)(=O)c1ccc(OC)c(NC(=O)c2cc(OC)c(OC)c(OC)c2)c1 the inhibition was “inactive”.
Cc1cccc2nc(-c3ccco3)c(Nc3ccc(F)cc3)n12 was tested, and the inhibition was “inactive”.
With CC(C)(C)NS(=O)(=O)c1ccc2c(c1)C(=O)c1cc(S(=O)(=O)NC(C)(C)C)ccc1-2 the inhibition was “inactive”.
With COc1ccc(N=Cc2c(O)n(-c3ccccc3C)c(=O)c3ccccc23)cc1 the inhibition was 48% (active).
With CN(C)CCCN1C(=O)C(=O)C(=C(O)c2ccc(F)cc2)C1c1ccncc1 (stereo unspecified) the inhibition was “inactive”.
With O=C1NN=C(c2ccccc2)/C1=C/c1ccc(-c2ccc(Cl)cc2)o1 the inhibition was 49% (active).
O=C1C(Nc2ccc(O)cc2)=C(n2nnc3ccccc32)C(=O)c2ccccc21 was tested, and the inhibition was 47% (active).
For CCCOc1ccccc1/C=C1/C(=O)N=C(N)N1C, the inhibition was “inactive”.
In the case of COC(=O)CNS(=O)(=O)c1ccc(OC)cc1, the inhibition is reported as “inactive”.
With O=C(NC(Nc1cccc([N+](=O)[O-])c1)C(Cl)(Cl)Cl)c1ccc(Br)cc1 (stereo unspecified) the inhibition was “inactive”.
With COc1ccc2nc(NC(=O)Cc3c(C(=O)O)n(C)c4ccccc34)sc2c1 the inhibition was “inactive”.
In the case of Cc1cccc(C)c1OCC(=O)Nc1ccc([N+](=O)[O-])cc1, the inhibition is reported as “inactive”.
Clc1ccc(OCCCCN2CCOCC2)c(Br)c1 was tested, and the inhibition was “inactive”.
For CC1=Nc2c(ccc3cccnc23)C1(C)C, the inhibition was 36% (active).
Cc1nn(C(=O)c2ccccc2)c(C)c1Sc1ccccc1 was tested, and the inhibition was “inactive”.
In the case of CC1CCN(c2ccc(C(=O)O)cc2[N+](=O)[O-])CC1, the inhibition is reported as “inactive”.
In the case of O=C(c1ccccc1Cl)N1CCCCC1, the inhibition is reported as “inactive”.
OC(C#Cc1ccccc1)C#Cc1ccccc1 was tested, and the inhibition was “inactive”.
With CN(C)C(=O)c1ccc(S(=O)(=O)NC2CCCCCC2)s1 the inhibition was “inactive”.
In the case of N#Cc1c(-c2ccccc2)cc(-c2ccccc2)nc1SCC(=O)O, the inhibition is reported as “inactive”.
For O=C(CN1CCCCC1)N1c2ccccc2Sc2ccc(C(F)(F)F)cc21, the inhibition was “inactive”.
With COc1ccc(C2=N/C(=C\c3ccc(C(C)C)cc3)C(=O)O2)cc1[N+](=O)[O-] the inhibition was “inactive”.
With CCOc1ccc(NC(=O)C2CCN(S(=O)(=O)c3ccc(OC)c(OC)c3)CC2)cc1 the inhibition was “inactive”.
In the case of CN1CCN(CCCNC(=O)COc2ccc3c(c2)C(=O)CC(C)(C)O3)CC1, the inhibition is reported as “inactive”.
With Fc1ccc(C=Nc2c(-c3ccco3)nc3ccccn23)cc1 the inhibition was 49% (active).
With CSc1ccccc1NC(=O)c1cc(-c2ccc(Br)cc2)on1 the inhibition was “inactive”.
For NC(=O)Cn1cnc2c(cnn2-c2ccc(F)cc2)c1=O, the inhibition was “inactive”.
For Cc1cc(=O)[nH]c(SCC(=O)Nc2ccc(F)cc2)n1, the inhibition was “inactive”.
For O=[N+]([O-])c1cccc(S(=O)(=O)Nc2cccnc2Cl)c1, the inhibition was “inactive”.
For COc1ccc(S(=O)(=O)Nc2ccc(Br)cc2)cc1, the inhibition was “inactive”.
In the case of CC(C)CN(CC(C)C)S(=O)(=O)c1ccc(C(=O)Nc2sc3c(c2C#N)CCC3)cc1, the inhibition is reported as “inactive”.
For CN(C)c1ccc(/C=C2\N=C(c3cccc(I)c3)OC2=O)cc1, the inhibition was “inactive”.
For CC(C)NC(=O)c1cc2cc3ccc(Cl)cc3nc2o1, the inhibition was “inactive”.
For Cc1cccc(OCC(=O)Nc2cc(C(F)(F)F)ccc2Cl)c1, the inhibition was “inactive”.
For COc1cc2c(cc1OC)[C@H]1CN3CCc4cc(OC)c(OC)cc4[C@@H]3CN1CC2, the inhibition was “inactive”.
For O=C(CN1C(=O)C2CCCCN2C(=O)c2ccccc21)NCC1CCCO1 (stereo unspecified), the inhibition was “inactive”.
O=C(O)c1ccc(C(=O)c2ccc([N+](=O)[O-])cc2)cc1 was tested, and the inhibition was “inactive”.
In the case of Cn1c(CC2CCNCC2)nnc1SCCOc1ccc(Cl)cc1, the inhibition is reported as “inactive”.
In the case of Cn1c(=O)c2c(nc(N3CCCCCC3)n2CC(O)COc2ccc(Cl)cc2)n(C)c1=O (stereo unspecified), the inhibition is reported as “inactive”.
OCc1ccc(CN2CCC(n3cc(C4CCCCC4)nn3)CC2)o1 was tested, and the inhibition was “inactive”.
With NC(=O)c1c(NC(=O)c2cc(=O)c3ccccc3o2)sc2c1CCCCC2 the inhibition was “inactive”.
With O=C(Nc1ccc([N+](=O)[O-])cc1Br)c1ccncc1 the inhibition was “inactive”.
For N#C/C(=C/c1ccc2c(c1)OCO2)c1nc(-c2cccc(Br)c2)cs1, the inhibition was 30% (active).

Reference: PubChem BioAssay AID1259354 (Paczesny and Yang Labs, IUPUI and University of Michigan, 2018)
